From PubChem BioAssay (EPA / NIEHS)
Inconclusive results are not listed. Activity calls are given as the source filed them. How the source made its calls: active means hit-call score of the fitted dose curve at least 0.9, where 1 is the maximum; inconclusive means response in the unintended direction; inactive means score below 0.9.

Legend:
[1] = target: human Caspase 5 (CASP5), CASP5 (gene 838) (UniProt P51878); assay: NVS_ENZ_hCASP5: NovaScreen (NVS) Enzymatic Assay for human Caspase 5 (CASP5) (AID 2283137)
Outline: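 Recombinant human caspase 5 expressed in E. coli, fluorogenic substrate, fluorescence read 2 h after dosing. Single-point 25 uM duplicate screen, then concentration-response to maximum 50 uM for actives; DMSO baseline.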

[2] = target: human Beta-secretase (BACE), BACE1 (gene 23621) (UniProt P56817); assay: NVS_ENZ_hBACE: NovaScreen (NVS) Enzymatic Assay for human Beta-secretase (BACE) (AID 2283140);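 further: hits are inhibitors that reduce fluorescent substrate signal versus DMSO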
Outline: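 Cell-free assay of recombinant Sf9-expressed human BACE with fluorescent substrate, read by fluorescence intensity after 1 h. Primary screen in duplicate at 25 uM; actives then run in concentration series; loss of signal relative to DMSO.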

[3] = target: human Dual Specificity Protein Phosphatase 3 (DUSP3), DUSP3 (gene 1845) (UniProt P51452); assay: NVS_ENZ_hDUSP3: NovaScreen (NVS) Enzymatic Assay for human Dual Specificity Protein Phosphatase 3 (DUSP3) (AID 2283152);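 further: phosphatase activity of recombinant human DUSP3 on a fluorogenic substrate without cells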
Outline: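 Cell-free assay with recombinant human DUSP3 and fluorogenic substrate, read by fluorescence intensity. Primary screen ran duplicate at 25 uM; actives followed up in concentration series; loss of signal versus DMSO scored.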

[4] = target: human Ephrin type-A Receptor 1 (EphA1), EPHA1 (gene 2041) (UniProt P21709); assay: NVS_ENZ_hEphA1: NovaScreen (NVS) Enzymatic Assay for human Ephrin type-A Receptor 1 (EphA1) (AID 2283158);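 further: activity is signal loss versus DMSO meaning EphA1 kinase inhibition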
Outline: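 Here the EphA1 protein is recombinant and the substrate fluorescent, with electrophoretic separation before fluorescence detection at 1 hour. Signal loss against DMSO defines activity; plate controls included; follow-up concentration series reach 50 uM.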

[5] = target: human Phosphoinositide 3-kinase alpha (PI3Ka), PIK3CA (gene 5290) (UniProt P42336); assay: NVS_ENZ_hPI3Ka: NovaScreen (NVS) Enzymatic Assay for human Phosphoinositide 3-kinase alpha (PI3Ka) (AID 2283196)
Outline: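 Enzyme activity as fluorescence after mobility-shift separation of substrate and product, 1 h reaction, recombinant human PI3Kα; concentration-response to 50 uM max for chemicals passing a 25 uM duplicate screen.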

[6] = target: Cytochrome P450 3A4 (Homo sapiens) (UniProt P08684); assay: NVS_ADME_hCYP3A4: NovaScreen (NVS) CYP450-related Enzyme Activity (ADME) Assay for human CYP3A4 (AID 2283110)
Outline: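 Compounds were first screened in duplicate at 10 uM against recombinant CYP3A4 produced in insect cells, then actives were run in concentration series. Enzyme activity was measured by fluorescence after 0.33 hour, with acetonitrile as baseline.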

[7] = target: human Matrix Metalloproteinase-9 (MMP9), MMP9 (gene 4318) (UniProt P14780); assay: NVS_ENZ_hMMP9: NovaScreen (NVS) Enzymatic Assay for human Matrix Metalloproteinase-9 (MMP9) (AID 2283190);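 further: cell-free recombinant MMP9 protease activity read by fluorescent substrate signal; active means inhibition seen as loss of fluorescence signal versus DMSO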
Outline: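 Cell-free fluorescence-intensity enzyme activity assay using extracted protein, read 1 h after dosing. Loss of signal versus DMSO baseline indicates inhibition; primary screen in duplicate at 25 uM, actives followed up in concentration series.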

[8] = target: human CYP2C9, CYP2C9 (gene 1559) (UniProt P11712); assay: NVS_ADME_hCYP2C9: NovaScreen (NVS) CYP450-related Enzyme Activity (ADME) Assay for human CYP2C9 (AID 2283108)
Outline: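 Fluorescence readout of CYP2C9 activity (SF9-expressed human enzyme) at 0.75 h. The primary screen used 10 uM in duplicate, with concentration-response follow-up for actives; acetonitrile was the negative control.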

[9] = target: human Phosphodiesterase 10 (PDE10), PDE10A (gene 10846) (UniProt Q9Y233); assay: NVS_ENZ_hPDE10: NovaScreen (NVS) Enzymatic Assay for human Phosphodiesterase 10 (PDE10) (AID 2283195)
Outline: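 PDE10A, cell-free; 1 h incubation; fluorescence intensity + electrophoretic mobility shift separating substrate/product; DMSO = baseline; 25 uM duplicate primary, CRC up to 50 uM.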

[10] = target: Cytochrome P450 2C19 (Homo sapiens) (UniProt P33261); assay: NVS_ADME_hCYP2C19: NovaScreen (NVS) CYP450-related Enzyme Activity (ADME) Assay for human CYP2C19 (AID 2283113);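 on AC50: potency for inhibition seen as loss of fluorescent signal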
Outline: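 Biochemical CYP2C19 inhibition screen: insect-cell recombinant protein plus fluorescent substrate, 1 h, fluorescence intensity. Acetonitrile defined baseline activity. Single 10 uM concentration in duplicate, with concentration-response follow-up for actives.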

[11] = target: human Vascular Endothelial Growth Factor Receptor 1 (VEGFR1), FLT1 (gene 2321) (UniProt P17948); assay: NVS_ENZ_hVEGFR1: NovaScreen (NVS) Enzymatic Assay for human Vascular Endothelial Growth Factor Receptor 1 (VEGFR1) (AID 2283226)
Outline: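 Cell-free assay of recombinant human VEGFR1 kinase with substrate, measured 1 h after dosing; fluorescence with electrophoretic mobility-shift separation of substrate and product, referenced to DMSO; primary screen at 25 uM in duplicate, actives then run in concentration series.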

[12] = target: human Sirtuin 3 (SIRT3), SIRT3 (gene 23410) (UniProt Q9NTG7); assay: NVS_ENZ_hSIRT3: NovaScreen (NVS) Enzymatic Assay for human Sirtuin 3 (SIRT3) (AID 2283222)
Outline: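 Cell-free enzyme assay with recombinant protein and fluorescent substrate, product separated by electrophoretic mobility shift; read 1 hour after dosing. Screened in duplicate at 25 uM, then singleton concentration-response up to 50 uM; loss of signal versus DMSO.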

[13] = target: sheep Cyclooxygenase-1 (Cox1), PTGS1 (gene 443551) (UniProt P05979); assay: NVS_ENZ_oCOX1: NovaScreen (NVS) Enzymatic Assay for sheep Cyclooxygenase-1 (Cox1) (AID 2283239);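 further: actives reduce cyclooxygenase activity so potencies are for inhibitors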
Outline: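 Tested in duplicate at 25 uM, then in concentration series if active, against seminal vesicle extract from sheep. Enzyme activity was measured colorimetrically at 0.66 hour and normalised to DMSO.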

[14] = target: human Esterase Plasma (ES), BCHE (gene 590) (UniProt P06276); assay: NVS_ENZ_hES: NovaScreen (NVS) Enzymatic Assay for human Esterase Plasma (ES) (AID 2283157)
Outline: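 Chemicals were added to plasma-extracted human enzyme in a cell-free format, and activity was read colorimetrically after 0.25 hour. Activity loss was referenced to DMSO; concentration-response top dose was 50 uM.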

[15] = target: rat CYP2A2, Cyp2a2 (gene 24895) (UniProt P15149); assay: NVS_ADME_rCYP2A2: NovaScreen (NVS) CYP450-related Enzyme Activity (ADME) Assay for rat CYP2A2 (AID 2283116)
Outline: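 Cell-free recombinant rat CYP2A2 activity with fluorogenic substrate, fluorescence read 0.2 h after dosing. Chemicals screened at 10 uM in duplicate, hits then run in concentration-response up to 20 uM; signal loss versus acetonitrile baseline.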

human Vascular Endothelial Growth Factor Receptor 1 (VEGFR1), FLT1 (gene 2321), sequence (P17948 whole entry, looked up): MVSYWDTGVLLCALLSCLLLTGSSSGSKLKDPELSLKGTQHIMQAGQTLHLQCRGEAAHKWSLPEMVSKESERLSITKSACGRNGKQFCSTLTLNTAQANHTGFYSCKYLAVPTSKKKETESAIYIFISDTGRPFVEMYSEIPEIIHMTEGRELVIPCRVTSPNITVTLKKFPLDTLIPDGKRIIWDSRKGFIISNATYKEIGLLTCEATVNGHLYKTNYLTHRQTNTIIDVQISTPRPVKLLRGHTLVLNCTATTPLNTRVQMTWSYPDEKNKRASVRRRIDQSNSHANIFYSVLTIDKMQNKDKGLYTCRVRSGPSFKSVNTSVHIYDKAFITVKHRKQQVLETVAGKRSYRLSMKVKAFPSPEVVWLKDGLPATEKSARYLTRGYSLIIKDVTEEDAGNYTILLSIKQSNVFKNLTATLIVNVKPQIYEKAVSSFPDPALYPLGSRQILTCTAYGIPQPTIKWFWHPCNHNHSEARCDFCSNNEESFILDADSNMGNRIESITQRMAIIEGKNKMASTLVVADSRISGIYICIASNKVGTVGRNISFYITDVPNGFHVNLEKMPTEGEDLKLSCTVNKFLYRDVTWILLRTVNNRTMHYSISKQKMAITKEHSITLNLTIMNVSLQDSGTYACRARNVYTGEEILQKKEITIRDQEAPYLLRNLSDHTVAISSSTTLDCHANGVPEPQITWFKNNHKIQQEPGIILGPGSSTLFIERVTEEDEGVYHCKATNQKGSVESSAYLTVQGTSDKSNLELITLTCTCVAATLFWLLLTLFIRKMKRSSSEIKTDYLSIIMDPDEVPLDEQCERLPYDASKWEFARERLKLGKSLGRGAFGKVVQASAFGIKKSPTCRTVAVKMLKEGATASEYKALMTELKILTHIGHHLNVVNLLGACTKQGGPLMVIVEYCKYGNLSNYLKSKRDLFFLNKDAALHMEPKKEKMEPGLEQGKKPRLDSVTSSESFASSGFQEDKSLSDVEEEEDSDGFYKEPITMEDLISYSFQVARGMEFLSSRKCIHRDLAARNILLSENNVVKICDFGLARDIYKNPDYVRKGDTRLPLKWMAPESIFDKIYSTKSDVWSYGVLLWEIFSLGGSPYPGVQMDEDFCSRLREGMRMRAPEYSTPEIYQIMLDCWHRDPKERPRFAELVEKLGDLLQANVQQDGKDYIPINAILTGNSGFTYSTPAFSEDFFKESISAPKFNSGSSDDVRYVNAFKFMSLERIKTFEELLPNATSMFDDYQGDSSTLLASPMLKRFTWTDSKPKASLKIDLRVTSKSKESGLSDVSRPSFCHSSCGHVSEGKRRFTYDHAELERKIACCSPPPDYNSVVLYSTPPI
human Matrix Metalloproteinase-9 (MMP9), MMP9 (gene 4318), sequence (P14780 whole entry, looked up): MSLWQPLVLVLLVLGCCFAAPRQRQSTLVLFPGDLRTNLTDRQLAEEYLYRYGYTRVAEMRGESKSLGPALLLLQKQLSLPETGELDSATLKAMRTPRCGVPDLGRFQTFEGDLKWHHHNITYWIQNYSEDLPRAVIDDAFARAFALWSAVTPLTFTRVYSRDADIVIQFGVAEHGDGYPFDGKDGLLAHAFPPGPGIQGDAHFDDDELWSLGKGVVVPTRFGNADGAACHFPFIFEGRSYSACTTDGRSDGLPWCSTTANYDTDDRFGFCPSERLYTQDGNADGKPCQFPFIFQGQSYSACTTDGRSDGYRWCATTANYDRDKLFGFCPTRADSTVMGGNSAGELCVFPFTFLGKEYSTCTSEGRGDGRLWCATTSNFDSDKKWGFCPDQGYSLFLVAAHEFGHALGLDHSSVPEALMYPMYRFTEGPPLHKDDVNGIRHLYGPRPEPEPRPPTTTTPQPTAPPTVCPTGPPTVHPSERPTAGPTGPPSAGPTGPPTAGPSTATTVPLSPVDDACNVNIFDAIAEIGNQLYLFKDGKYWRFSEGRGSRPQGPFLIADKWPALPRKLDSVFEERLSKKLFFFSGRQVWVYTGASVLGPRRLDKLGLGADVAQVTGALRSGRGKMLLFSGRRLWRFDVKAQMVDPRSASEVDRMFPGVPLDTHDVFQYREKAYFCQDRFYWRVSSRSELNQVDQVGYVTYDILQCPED
human Beta-secretase (BACE), BACE1 (gene 23621), sequence (P56817 whole entry, looked up): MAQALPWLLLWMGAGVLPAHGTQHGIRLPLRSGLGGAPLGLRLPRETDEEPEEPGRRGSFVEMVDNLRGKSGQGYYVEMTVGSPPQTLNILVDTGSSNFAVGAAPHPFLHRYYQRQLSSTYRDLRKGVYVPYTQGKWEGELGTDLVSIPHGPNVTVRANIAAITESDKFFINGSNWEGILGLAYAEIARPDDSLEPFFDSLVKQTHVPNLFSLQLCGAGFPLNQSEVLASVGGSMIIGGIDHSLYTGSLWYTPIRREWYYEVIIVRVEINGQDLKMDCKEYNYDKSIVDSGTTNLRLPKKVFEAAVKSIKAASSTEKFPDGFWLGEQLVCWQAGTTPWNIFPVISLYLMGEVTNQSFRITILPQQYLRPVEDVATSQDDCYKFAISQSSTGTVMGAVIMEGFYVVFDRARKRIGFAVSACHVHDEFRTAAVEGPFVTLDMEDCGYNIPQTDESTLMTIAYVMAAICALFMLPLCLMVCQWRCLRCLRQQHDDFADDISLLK
human Dual Specificity Protein Phosphatase 3 (DUSP3), DUSP3 (gene 1845), sequence (P51452 whole entry, looked up): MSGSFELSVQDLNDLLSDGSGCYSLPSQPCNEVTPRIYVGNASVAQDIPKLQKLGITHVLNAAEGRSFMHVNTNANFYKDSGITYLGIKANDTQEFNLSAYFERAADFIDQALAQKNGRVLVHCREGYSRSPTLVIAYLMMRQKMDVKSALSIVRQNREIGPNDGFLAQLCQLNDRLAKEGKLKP
human Phosphodiesterase 10 (PDE10), PDE10A (gene 10846), sequence (Q9Y233 whole entry, looked up): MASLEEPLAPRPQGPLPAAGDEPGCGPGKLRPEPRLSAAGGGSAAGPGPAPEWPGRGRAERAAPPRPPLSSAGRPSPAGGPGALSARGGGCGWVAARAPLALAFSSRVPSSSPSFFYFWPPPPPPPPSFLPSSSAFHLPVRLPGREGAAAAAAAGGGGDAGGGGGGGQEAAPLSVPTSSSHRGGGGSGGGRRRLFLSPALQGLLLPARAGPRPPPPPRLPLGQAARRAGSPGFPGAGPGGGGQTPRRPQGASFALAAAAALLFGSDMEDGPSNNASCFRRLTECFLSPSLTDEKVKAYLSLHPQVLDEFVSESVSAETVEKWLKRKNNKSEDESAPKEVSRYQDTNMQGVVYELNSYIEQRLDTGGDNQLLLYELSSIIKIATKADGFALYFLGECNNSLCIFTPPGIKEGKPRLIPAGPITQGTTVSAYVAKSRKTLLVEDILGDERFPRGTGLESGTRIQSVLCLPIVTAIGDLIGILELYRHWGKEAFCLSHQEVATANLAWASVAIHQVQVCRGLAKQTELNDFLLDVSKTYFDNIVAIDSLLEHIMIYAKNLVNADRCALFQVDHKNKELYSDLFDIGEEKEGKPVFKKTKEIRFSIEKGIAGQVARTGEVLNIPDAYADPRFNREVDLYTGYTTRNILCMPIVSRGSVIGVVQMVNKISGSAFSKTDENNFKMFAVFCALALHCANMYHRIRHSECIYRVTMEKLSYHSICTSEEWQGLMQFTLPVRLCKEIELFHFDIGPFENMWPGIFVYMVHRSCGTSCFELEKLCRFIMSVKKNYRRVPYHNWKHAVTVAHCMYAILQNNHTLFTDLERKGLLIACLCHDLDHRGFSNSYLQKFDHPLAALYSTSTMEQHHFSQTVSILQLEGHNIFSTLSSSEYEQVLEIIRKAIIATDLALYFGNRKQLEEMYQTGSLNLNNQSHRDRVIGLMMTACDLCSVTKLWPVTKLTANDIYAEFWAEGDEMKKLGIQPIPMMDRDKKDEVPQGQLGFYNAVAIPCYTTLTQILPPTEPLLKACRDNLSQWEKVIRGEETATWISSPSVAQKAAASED
human Phosphoinositide 3-kinase alpha (PI3Ka), PIK3CA (gene 5290), sequence (P42336 whole entry, looked up): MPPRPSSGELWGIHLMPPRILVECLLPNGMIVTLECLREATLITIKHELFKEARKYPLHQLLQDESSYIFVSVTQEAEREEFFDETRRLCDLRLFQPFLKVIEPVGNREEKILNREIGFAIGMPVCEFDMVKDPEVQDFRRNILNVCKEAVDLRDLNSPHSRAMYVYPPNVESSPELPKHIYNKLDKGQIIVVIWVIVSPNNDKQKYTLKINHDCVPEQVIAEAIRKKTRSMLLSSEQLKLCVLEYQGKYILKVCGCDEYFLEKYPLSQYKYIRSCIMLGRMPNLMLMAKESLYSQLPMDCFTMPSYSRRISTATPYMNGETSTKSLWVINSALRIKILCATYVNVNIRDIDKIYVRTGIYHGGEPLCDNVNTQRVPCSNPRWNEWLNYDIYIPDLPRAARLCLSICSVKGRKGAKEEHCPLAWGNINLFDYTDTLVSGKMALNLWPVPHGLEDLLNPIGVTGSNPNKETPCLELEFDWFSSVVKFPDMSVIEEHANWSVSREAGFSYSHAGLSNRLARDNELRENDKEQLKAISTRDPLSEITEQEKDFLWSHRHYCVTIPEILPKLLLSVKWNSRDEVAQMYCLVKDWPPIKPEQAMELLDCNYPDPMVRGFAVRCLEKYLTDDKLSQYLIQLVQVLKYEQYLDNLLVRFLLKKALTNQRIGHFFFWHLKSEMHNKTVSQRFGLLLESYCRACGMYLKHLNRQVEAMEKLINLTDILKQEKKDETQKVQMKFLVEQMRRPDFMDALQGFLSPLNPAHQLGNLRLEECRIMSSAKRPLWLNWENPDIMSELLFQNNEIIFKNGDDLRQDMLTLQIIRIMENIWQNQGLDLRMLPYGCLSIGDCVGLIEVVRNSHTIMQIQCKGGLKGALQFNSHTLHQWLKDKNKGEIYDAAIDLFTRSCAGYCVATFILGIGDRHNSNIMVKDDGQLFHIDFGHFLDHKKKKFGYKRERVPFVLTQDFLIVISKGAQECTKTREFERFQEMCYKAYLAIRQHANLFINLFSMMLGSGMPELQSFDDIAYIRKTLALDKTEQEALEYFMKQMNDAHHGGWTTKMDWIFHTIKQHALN

In the case of c1ccc2cc(Nc3ccc(Nc4ccc5ccccc5c4)cc3)ccc2c1, the outcome [1] is reported as “inactive”, the AC50 [2] is reported as 13.1 µM (active) and the AC50 [3] is reported as 22.4 µM (active). For the same molecule, the outcome [4] was “inactive” and the AC50 [5] was 17.6 µM (active).

With CCCCOC(=O)CCCCCCCC(=O)OCCCC the AC50 [6] was 3.8 µM (active) and the outcome [3] was “inactive”.

With CC(=O)C(C)O (centres undefined) the outcome [4] was “inactive”.

For CC(C)(N=C=O)c1cccc(C(C)(C)N=C=O)c1, the outcome [2] was “inactive”, the outcome [4] was “inactive” and the AC50 [7] was 0.933 µM (active). The AC50 [5] was 9.87 µM (active).

NC(=S)NNC(N)=S was tested, and the AC50 [3] was 4.96 µM (active), the AC50 [7] was 3.45 µM (active) and the outcome [5] was “inactive”.

For C=C(C)[C@H]1CC=C(C)C(=O)C1, the AC50 [8] was 0.597 µM (active) and the outcome [9] was “inactive”.

CCCCSCCCC was tested, and the outcome [4] was “inactive” and the AC50 [9] was 1 µM (active).

In the case of CN(C)C(=S)SC(=S)N(C)C, the AC50 [10] is reported as 1.03 µM (active), the AC50 [3] is reported as 0.326 µM (active) and the outcome [11] is reported as “inactive”.

With C=C(C)C(=O)OCC(CC)(COC(=O)C(=C)C)COC(=O)C(=C)C the AC50 [2] was 17.1 µM (active), the AC50 [3] was 12.4 µM (active) and the AC50 [7] was 0.749 µM (active).

With CS(=O)(=O)OCCCCOS(C)(=O)=O the AC50 [8] was 16 µM (active), the outcome [10] was “inactive” and the outcome [12] was “inactive”. For the same molecule, the outcome [13] was “inactive”.

In the case of COc1cc(Cl)c(OC)cc1N, the outcome [8] is reported as “inactive”, the outcome [5] is reported as “inactive” and the AC50 [13] is reported as 25 µM (active).

For CCCCCCCCCCCCCCCC(=O)OC/C=C(C)/C=C/C=C(C)/C=C/C1=C(C)CCCC1(C)C, the AC50 [1] was 5.57 µM (active), the AC50 [3] was 25 µM (active) and the AC50 [13] was 42.8 µM (active).

In the case of CCC(C)c1cc([N+](=O)[O-])cc([N+](=O)[O-])c1OC(=O)OC(C)C (centres undefined), the AC50 [4] is reported as 14 µM (active) and the outcome [9] is reported as “inactive”.

In the case of C=C(C)C(=O)OCCOCCOCCOCCOC(=O)C(=C)C, the AC50 [4] is reported as 35.3 µM (active).

O=C1c2ccccc2C(=O)c2c(O)ccc(O)c21 was tested, and the AC50 [1] was 7.12 µM (active) and the AC50 [2] was 25 µM (active).

COCCOC(=O)c1ccccc1C(=O)OCCOC was tested, and the AC50 [14] was 18.6 µM (active), the outcome [4] was “inactive” and the outcome [5] was “inactive”. The outcome [11] was “inactive”.

For C1CCCCC1, the outcome [6] was “inactive”.

O=C1OC[C@H](Cc2cccc(O)c2)[C@H]1Cc1cccc(O)c1 was tested, and the AC50 [10] was 0.686 µM (active) and the AC50 [7] was 5.03 µM (active).

For CCCC[O][Al]([O]CCCC)[O]CCCC, the AC50 [1] was 0.138 µM (active) and the outcome [2] was “inactive”.

For Oc1c(Cl)cc(Cl)c(Cl)c1Cc1c(O)c(Cl)cc(Cl)c1Cl, the AC50 [1] was 2.9 µM (active), the AC50 [2] was 1.21 µM (active) and the outcome [9] was “inactive”. The AC50 [5] was 1.96 µM (active), the AC50 [11] was 2.93 µM (active) and the AC50 [13] was 15.6 µM (active).

In the case of CCCCCC(C)=O, the outcome [2] is reported as “inactive”.

In the case of CC1(C)C(=O)N(Cl)C(=O)N1Br, the AC50 [15] is reported as 5.02 µM (active).

CCCCCCOCCOCCO was tested, and the AC50 [8] was 0.238 µM (active) and the outcome [5] was “inactive”.
